# Screening data deposited in PubChem BioAssay by Fisher Drug Discovery Resource Center.
# hcGAS inh: inhibitors of human cGAS; Q8N884; recombinant h-cGAS, ATP depletion, Kinase-Glo luminescence; inhibition, % at 12.5 µM; 290,000 tested, 0.081% active;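 further: 0% = vehicle reaction and 100% = reaction without DNA for no activity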
# Target sequence (Q8N884 whole entry, looked up): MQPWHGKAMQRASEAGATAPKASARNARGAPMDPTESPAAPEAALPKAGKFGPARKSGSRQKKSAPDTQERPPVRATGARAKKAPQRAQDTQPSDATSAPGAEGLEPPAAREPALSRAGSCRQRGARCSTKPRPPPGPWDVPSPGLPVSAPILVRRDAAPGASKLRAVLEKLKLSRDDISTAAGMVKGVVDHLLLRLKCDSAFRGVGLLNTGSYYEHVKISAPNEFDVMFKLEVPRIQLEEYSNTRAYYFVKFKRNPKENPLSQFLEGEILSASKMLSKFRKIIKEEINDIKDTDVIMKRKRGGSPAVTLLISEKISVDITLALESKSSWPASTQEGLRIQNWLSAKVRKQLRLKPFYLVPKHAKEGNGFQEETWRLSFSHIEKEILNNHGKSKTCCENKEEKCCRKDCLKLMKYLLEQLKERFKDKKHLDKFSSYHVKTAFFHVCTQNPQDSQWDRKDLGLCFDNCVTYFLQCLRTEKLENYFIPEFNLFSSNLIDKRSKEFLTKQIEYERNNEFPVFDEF
# NPYLR7 ag: mosquito NPYLR7 agonism. HEK293T NPYLR7/Galpha15, GCaMP6s calcium fluorescence. activation, % at 10 µM. 270,000 tested, 0.15% active. AID 1259423; in the data active means activation above about 40%;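 further: 0% = vehicle and 100% = reference agonist at the receptor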
# mcGAS inh: mouse cGAS inhibition by luminescence. recombinant cGAS, Kinase-Glo ATP depletion luminescence. 160,000 tested, 0.15% active. AID 1259399. Q8C6L5. inhibition, % at 12.5 µM;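 further: 0% = negative control wells and 100% = reference inhibitor with no enzyme activity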
# An asterisk follows results filed as active; / = no result shown. Rows were chosen to be rich in hits. Some 0.24% of all compounds tested hit in one or more screens of this group. Unless noted, no stated cut-off is given here; in the data, active means inhibition above about 40%; inactive means the rest.
SMILES,hcGAS inh,NPYLR7 ag,mcGAS inh
CC1(C(=O)N2CCN(Cc3ccc(-c4noc(-c5ccccc5)n4)cc3)CC2)CC1,-5,/,-5
C#CCOCC(O)CN(Cc1ccc2c(c1)OCO2)Cc1cc(C)ccc1C (centres undefined),0,23,-4
Cc1cc(C(=O)N2CCN(C)CC2C)c2c(C)noc2n1 (centres undefined),-8,19,-17
Cc1ccc(-n2ncc3c(C)nn(Cc4cccc(F)c4)c(=O)c32)c(C)c1,-8,3,/
O=C(NCc1cccc(C(F)(F)F)c1)c1csc(CSc2nnc(-c3ccncc3)n2-c2cccc(C(F)(F)F)c2)n1,-1,-8,1
COc1cc(NC(=O)COC(=O)c2cc(-c3ccco3)nc3ccccc23)cc(OC)c1,-3,-4,-4
COC(=O)C1=C(C)NC(C)=C(C(=O)OC)C1c1cc(Cl)ccc1OC(F)F,-2,1,-3
CN(Cc1ccc(F)cc1F)C(=O)CN1CCCCCCC1=O,-9,10,/
CCOC(=O)Cc1c(C)n2nc(C)cc2[nH]c1=O,58*,-2,/
O=C(CN1CCCCCC1)NCCn1nnc2ccccc21,2,8,/
O=C1/C(=C/c2cc3ccccc3o2)Oc2cc(O)ccc21,-11,49*,/
COCCCN1COc2ccc3c(c2C1)O/C(=C\c1cc(OC)c(OC)c(OC)c1)C3=O,-8,61*,-10
O=c1cc(Cc2ccccc2)nc2c(-c3ccccc3)c(C(F)(F)F)[nH]n12,68*,-11,/
CCOC(=O)c1c(N)c2c(-c3ccccc3)c(C#N)c(OCC)nc2n1C,-1,3,/
COc1ccc(C(=O)N=c2sccn2Cc2cccc(C(=O)NC3CC3)c2)cc1OC,-16,3,/
CC(Cn1ccnc1)NC(=O)NCC(C)(C)c1ccccc1F (centres undefined),43*,0,/
COCCNC(=O)N1CCc2nc(N3CCN(C)CC3)sc2C1,58*,/,-2
Oc1c(Br)cc(Br)cc1C=NC1CC1,53*,9,/
CN(C)N1C(=N)C(C#N)C(c2ccccc2Cl)C2=C1CC(c1ccccc1)CC2=O (centres undefined),-3,-1,/
CN(C)/C=C1\C(=O)N(c2c(Cl)cccc2Cl)c2cc(C=C(C#N)C#N)ccc21,-38,125*,/
CC(C)Nc1ccc(NS(=O)(=O)NCc2ccccc2)cn1,-8,63*,/
Cc1cc(=O)n2[nH]c(C)c(-c3ccc(F)cc3)c2n1,-1,0,/
O=C(CSc1nnc2ccccn12)Nc1ccc([N+](=O)[O-])cc1Cl,-5,-4,/
O=c1cc(C(F)(F)F)c2ccc(O)cc2o1,-10,57*,-4
Cn1c(-c2cccnc2)cc2cnc(Nc3cccc(S(C)(=O)=O)c3)cc21,-4,6,-6
SMILES,hcGAS inh,NPYLR7 ag,mcGAS inh
CCOC(=O)CCC(=O)N1CCN(c2nccc(-c3ccco3)n2)CC1,-4,24,-6
COc1cc(C(=O)C=Cc2ccc(OC(F)F)cc2)ccc1O,-1,-6,35
Cc1cc(C)nc(SCc2cc(=O)c(OC(=O)Cc3ccc([N+](=O)[O-])cc3)co2)n1,-6,-11,9
CCCCCCCCCCCCOS(=O)(=O)O,-3,-21,/
O=C1/C(=C/N2CCC3(CC2)OCCO3)Oc2cc(O)ccc21,-7,-6,-12
CCN1CCN(C(=O)c2cnn(C)c2-c2ccccc2)CC1,-7,19,-6
CCn1cc(C(CC(=O)N2CCN(Cc3ccc4c(c3)OCO4)CC2)c2cc(OC)cc(OC)c2)c2ccccc21 (centres undefined),-13,/,74*
CCN(CC)c1ccc(C(=O)CN2C(=O)CON=C2c2cccc(C#N)c2)cc1,-6,12,/
CCN1CCc2c(sc(NC(=O)c3ccco3)c2-c2nc3ccccc3s2)C1,38,9,39
CCC(C(=O)NC(C)C)n1nc(C)n2c(cc3occc32)c1=O (centres undefined),1,-13,-1
CCC1C(=O)NCCN1c1ncnc2c1nnn2-c1ccccc1 (centres undefined),-7,4,/
C=CCOCC(O)CN(Cc1ccc2c(c1)OCO2)Cc1ccc(C)s1 (centres undefined),-4,19,83*
CN1C(=S)N(c2ccc3c(c2)CCC3)C(=O)/C1=C\c1ccncc1,-2,41*,-3
O=[N+]([O-])c1ccc2nc(C(F)(F)F)[nH]c2c1,41*,12,/
Cc1ccc(C2CCCN2CC(=O)N2CCNC2=O)cc1 (centres undefined),-3,1,/
CCN(CC)c1ccc(/C=C2\SC(=S)N(CC(=O)O)C2=O)c(O)c1,-18,93*,-9
Clc1c(-c2nnco2)sc2ccccc12,1,-2,/
O=C(Nc1nc(-c2ccco2)c(-c2ccco2)s1)C1CC(=O)N(C2CCCC2)C1 (centres undefined),-5,2,/
Cn1ccc(-c2nnc(N)o2)n1,-7,2,/
CCCCNc1ccc(NCCCC)c2c1C(=O)c1ccccc1C2=O,-12,0,-7
COC(=O)C(C)Sc1nc2sc3c(c2c(=O)n1C)CCC3 (centres undefined),0,51*,/
C=CCC1=CC(=Cc2c(N)n3nc(Cc4cccs4)sc3nc2=O)C=C(OC)C1=O,2,95*,/
CC(C)C(C(=O)O)n1c(O)c(C2=c3cc(Br)ccc3=NC2=O)sc1=S (centres undefined),-1,-1,-1
CCCNC(=O)N1CCN(Cc2nnc3n2CCCCC3)CC1,-1,-1,/
O=C1NC(Cc2c[nH]c3ccccc23)C(=O)N1Cc1cc(=O)n2ccsc2n1 (centres undefined),10,/,/
SMILES,hcGAS inh,NPYLR7 ag,mcGAS inh
CC(C)N1C(=O)SC(=Cc2ccc(N3CCCCC3)o2)C1=O,-6,10,-6
CCN(CC)c1ncccc1CNC(=O)c1ccc2oc(=O)n(C)c2c1,-6,2,-18
O=C(NCC1Cc2cccc(F)c2O1)c1ccc(F)cc1 (centres undefined),-1,5,-4
N#C/C(=C\c1ccc(O)c(O)c1)C(=O)NCCCc1ccccc1,9,120*,1
O=C(O)CCc1cccs1,-3,1,/
COc1cc(OC)c(OC)cc1/C=C1/SC(=S)N(CC(=O)O)C1=O,-1,59*,-3
Cc1nccn1C(C)CC(=O)N1CCC(NS(C)(=O)=O)CC1 (centres undefined),15,/,3
Fc1ccc(Oc2cc(N3CCN(CCN4CCOCC4)CC3)ncn2)c(F)c1,-2,-9,-4
c1cncc(NCCNC2CCSCC2)c1,-4,4,/
COc1ccc(CCN2COc3ccc4c(c3C2)O/C(=C\c2ccncc2)C4=O)cc1,0,39,12
CC(=O)O[C@@H]1CC[C@@]2(C)C(CC[C@]3(C)C2CC=C2C4CC(C)(C)CC[C@]4(C(=O)O)CC[C@]23C)C1(C)C (some centres undefined),-5,/,-4
Cc1ccc(NC(=O)NCCNc2cc(N3CCOCC3)nc(C)n2)c(Cl)c1,-2,-1,/
